Screening data deposited in PubChem BioAssay by National Center for Advancing Translational Sciences (NCATS).
In the library only some 7.3% were active in any assay of this set; here they are far more common.
SMN2 splice up – increases expression of the SMN2 splice variant. 210,000 tested, 2.8% active. AID 1458. HEK293 SMN2-luciferase splicing reporter, luminescence, 30-36 h. Potency, µM (series often up to 46.1 µM), hits mostly activators; further: nearly all actives have a fitted effect of over 55% in size
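HEK293 cells carry an SMN2 […]–luciferase reporter in which exon 7 inclusion puts luciferase in frame. Cells were plated 10-12 h before compound addition, then incubated 30-36 h at 37C. ONE-Glo luminescence was read; sodium butyrate at 4.5 mM final served as control.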
ELG1 genotoxic – induces genotoxicity in HEK293T cells with luciferase-tagged ELG1 | Potency, µM (top dose mostly 46 µM), actives largely listed as activators | HEK293T ELG1-luciferase reporter, luminescence, 16 h | AID 504466 | 330,000 tested, 1.3% active; further: nearly all actives have a fitted effect of over 60% in size
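Genotoxic stress is detected as increased luminescence from luciferase-tagged ELG1 in HEK293T cells, measured with ONE-Glo after a 16 hr treatment at 37 °C.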
Rab9 prom act – Rab9 promoter activation; Huh7 Rab9 promoter-luciferase reporter, luminescence, 24 h; Potency, µM (doses to about 9.22 µM), hits mostly activators; 320,000 tested, 2.8% active; further: nearly all actives have a fitted effect of over 60% in size
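Measured in stably transfected Huh7 cells bearing a Rab9 promoter–luciferase construct: 24 h compound treatment at 37 °C, followed by luminescence detection.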
FLuc modulator – firefly luciferase modulation, counter-screen for miR-21 project. purified FLuc, Km substrates, luminescence inhibition. AID 588342. 360,000 tested, 6.9% active. Potency, µM (top dose mostly 57.5 µM), usual class: inhibitors. P08659; further: nearly all actives have a fitted effect of over 55% in size
Target sequence (P08659 whole entry, looked up): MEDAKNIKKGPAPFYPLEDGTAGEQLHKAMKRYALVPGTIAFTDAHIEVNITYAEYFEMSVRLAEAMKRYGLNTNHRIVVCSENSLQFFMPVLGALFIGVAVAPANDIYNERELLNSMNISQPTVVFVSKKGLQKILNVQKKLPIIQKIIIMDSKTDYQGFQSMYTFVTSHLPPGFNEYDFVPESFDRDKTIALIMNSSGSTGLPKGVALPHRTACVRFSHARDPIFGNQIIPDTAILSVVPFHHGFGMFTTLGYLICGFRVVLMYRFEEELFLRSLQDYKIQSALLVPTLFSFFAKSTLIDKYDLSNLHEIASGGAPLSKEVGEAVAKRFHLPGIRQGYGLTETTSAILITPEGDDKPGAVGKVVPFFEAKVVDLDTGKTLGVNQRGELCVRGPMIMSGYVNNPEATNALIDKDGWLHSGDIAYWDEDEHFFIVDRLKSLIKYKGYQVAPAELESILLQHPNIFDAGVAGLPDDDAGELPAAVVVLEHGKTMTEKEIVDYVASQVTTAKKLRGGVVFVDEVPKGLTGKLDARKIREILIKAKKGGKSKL
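Purified P. pyralis luciferase, 10 nM final, with Km-level 10 uM D-luciferin and 10 uM ATP in 50 mM Tris acetate pH 7.5, 10 mM Mg acetate, 0.01% Tween-20, 0.05% BSA; 6-point qHTS titration about 60 µM downward; luminescence read.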
NPC1 promoter act – NPC1 promoter activation; Huh7 NPC1 promoter luciferase reporter, 24 h; Potency, µM (titrated, usually from 9.22 µM), actives largely listed as activators; 320,000 tested, 2.4% active; further: nearly all actives have a fitted effect of over 60% in size
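Stable NPC1-promoter luciferase Huh7 line; cpd (DMSO) 24 h, 37 °C, 5% CO2; Amplite luciferase reagent 10 min RT; luminescence readout. qHTS format.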
Luc counter – blocks Kinase-Glo luciferase, a counter-screen artifact; Q27757; Kinase-Glo luciferase, ATP luminescence, 8 min; Potency, µM (top dose mostly 38.3 µM), actives largely listed as inhibitors; 200,000 tested, 0.28% active; further: nearly all actives have a fitted effect of over 60% in size
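Compounds were added to a substrate mix at pH 7.2 (50 mM imidazole, 10 uM ATP, within the enzyme's linear range), followed by Kinase-Glo detection reagent; luminescence was measured after 8 minutes at ambient temperature.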
Numbers stand for hits; - = inactive; ? = inconclusive; . = no result shown; [ ] = another dose, or the depositor's remark. The call rests on the fitted dose curve; in most records, active means well fitted curve in the direction sought with a large enough effect; inconclusive means small, poorly fitted or top-dose-only effect, or another doubt; inactive means no such curve, though single readings can be large; an effect the other way counts as inactive or inconclusive.

SMILES	SMN2 splice up	ELG1 genotoxic	Rab9 prom act	FLuc modulator	NPC1 promoter act	Luc counter
CCC1CCCCN1C(=O)CCNS(=O)(=O)c1ccc2c(c1)oc(=O)n2C (stereo not given)	.	-	-	-	-	.
CCCC(C(=O)NC1CCCC1)N(CC1CCCO1)C(=O)c1snc(C(N)=O)c1N (stereo not given)	-	-	-	-	-	-
COc1ccc(/C=C/C(=O)c2ccc(OC)cc2OC)c(OC)c1	.	-	-	19µM	-	.
CCC(c1nnnn1C(C)(C)CC)N(CCCO)Cc1cc2cc(C)cc(C)c2[nH]c1=O (stereo not given)	-	-	-	-	-	-
COc1cc(OC)cc(-c2ncc3ccccn23)c1	-	-	-	16.9µM	-	-
COc1cc2nc(C3CC3)n(NC(=O)c3ccc(Cl)cc3)c(=O)c2cc1OC	-	-	-	-	-	-
COc1ccc(C(=O)c2c(O)cc(-c3ccc(OC)cc3)oc2=O)cc1	-	-	-	17µM	-	-
Cn1cc(/C=N/NC(=O)c2ccccc2O)c2ccccc21	.	-	-	4.8µM	?	.
COc1ccc(/C=C2\SC(=O)N(CCNC(=O)C3=COCCO3)C2=O)cc1	.	16.4µM	-	?	-	.
CCc1ccc(C(=O)NNC(=O)CN2C(=O)NC(CC)(c3ccccc3)C2=O)cc1 (stereo not given)	.	-	-	17µM	-	.
Cc1cc(SCC(=O)c2ccccc2)nc(=O)[nH]1	.	-[9.26 µM]	4µM	15µM	2.5µM	.
COc1ccc(CNC(=O)c2ccc3c(c2)nc2n3CCCCC2)cc1	.	.	.	17µM	.	.
Cc1ccc(CN2CCN(CC(=O)N/N=C/c3ccccc3F)CC2)cc1	.	?	?	1.7µM	-	.
COCCn1c(SCC(=O)Nc2cccnc2Cl)nc2ccccc2c1=O	.	-	-	-	-	.
CC(=O)NC(=O)c1ccc(-c2ccc(Cl)cc2)o1	.	-	-	5.4µM	-	-
COc1ccc(C(=O)Nc2cccc(C)c2)cc1	11.2µM	?	1.26µM	3.38µM	1.26µM	?
Cn1c2ccccc2c(=O)c2cc(C#Cc3ccsc3)ccc21	.	-	2.82µM	2.39µM	?	.
O=c1oc(CCO)cc2ccc(-c3ccc4[nH]ccc4c3)cc12	.	15µM	-	2.7µM	?	.
O=C(CSc1ccccn1)Nc1nc2ccccc2s1	-	?	-	?	-	-
Cc1ccc(S(=O)(=O)CCc2nc3ccccc3[nH]2)cc1	-	-	-	-	-	-
Cn1c(CCN2CCCCC2)nc2cc(NS(=O)(=O)c3ccccc3)ccc21	-	-	-	-	-	-
CN(C)C(=O)c1ccc(NC(=O)CSc2nnc(-c3ccc4c(c3)OCO4)o2)cc1	.	-	-	-	-	.
Nc1ncccc1OCc1ccc(Cl)c(Cl)c1	.	?	1.41µM	7.57µM	2.82µM	.
Cc1cc(OCCn2cncn2)ccc1[N+](=O)[O-]	.	-	-	-	-	.
COc1ccc(CNC(=O)c2cc(-c3ccc(OC)cc3)on2)cc1	-	.	.	-	.	.
SMILES	SMN2 splice up	ELG1 genotoxic	Rab9 prom act	FLuc modulator	NPC1 promoter act	Luc counter
O/N=C1/CC/C(=N\O)c2nn(-c3ccccc3)nc21	?	-	-	?	-	?
COc1cccc(-c2nc3c(C#N)c[nH]n3c2NC2CCC(C)CC2)c1 (stereo not given)	.	.	.	-	.	.
COCCN1CC(C(=O)NCCc2nc(C)c(C)s2)CCC1=O (stereo not given)	.	-	-	-	-	.
CCCCN(C)CCCNC(=O)C1CCN(S(=O)(=O)CC)CC1	.	.	.	-	.	.
COc1cc(/C(C)=N/Nc2ccc(C(=O)O)cc2)cc(OC)c1OC	16µM	?	?	?	?	-
COc1ccc(C(=O)Nc2cc(OC)nc(OC)n2)cc1	7.9µM	?	0.79µM	4.3µM	2.2µM	-
O=C(Nc1ccc2nc3n(c(=O)c2c1)CCCCC3)c1cccc(C(F)(F)F)c1	-	.	.	-	.	.
CCCCn1c(/N=C/c2ccc3c(c2)OCO3)nc2ccccc21	-	-	-	8.5µM	-	-
CCC1CCCCN1C(=O)CSc1nnc(-c2ccc3c(c2)OCCO3)o1 (stereo not given)	-	-	-	?	-	-
O=C(O)c1cccc(Nc2nc(-c3cc4ccccc4oc3=O)cs2)c1	.	?	?	6µM	2.8µM	.
COc1cccc(Cn2cccc(NC(=O)Nc3ccccc3C)c2=O)c1	.	-	-	-	-	-
CC(=O)c1ccc(N2CCN(CC(=O)Nc3ccc4c(c3)OCCO4)CC2)cc1	.	-	-	-	-	.
COc1cccc(C(=O)NNC(=O)c2cccnc2)c1	.	-	-	-	-	.
O=C(O)c1c2c(nc3ccccc13)-c1ccccc1CC2	.	-	-	10.7µM	-	-
COc1ccc2cc3c(N)c(C(=O)NCc4ccco4)sc3nc2c1	12.6µM	-	2µM	6.01µM	?	-
Cc1ccccc1-c1noc(-c2ccccc2C(=O)NCC2CCCO2)n1 (stereo not given)	.	-	-	15µM	-	.
O=C(c1cccc(F)c1)N1CCN(C(=O)c2cc(-c3ccc(Cl)cc3Cl)on2)CC1	.	-	-	10.7µM	-	-
COc1ccccc1-c1nnc2sc(C3CCCCC3)nn12	-	-	-	-	-	-
Cc1ccc(C(=O)Oc2oc(-c3ccco3)nc2C=Nc2ccccc2)cc1	-	-	?	15.1µM	-	-
Cc1cc(OCc2cc(C(=O)NC(C)c3c(C)nn(C)c3C)no2)cc(C)c1Cl (stereo not given)	.	?	2.2µM	6.7µM	2.5µM	.
CC(C)c1ccc(S(=O)(=O)N2CCN(C(=O)CCNC(=O)Nc3ccccc3)CC2)cc1	.	-	-	-	-	.
Cc1ccc(NC(=S)c2ccccc2)cc1	-[1.84 µM]	?	2.51µM	4.78µM	?	-
O=C(COC(=O)c1ccc(Br)cc1)NCCC1=CCCCC1	-	-	-	-	-	-
O=C(NNc1nc2cc3c(cc2s1)OCO3)c1ccccc1	-	-	-	?	-	-
COc1cc(/C=N/NC(=S)Nc2cccc(C(=O)O)c2)ccc1O	-	-	?	4.3µM	?	-
SMILES	SMN2 splice up	ELG1 genotoxic	Rab9 prom act	FLuc modulator	NPC1 promoter act	Luc counter
Cc1ccc(Nc2nc(C)cc(C)n2)c(Br)c1	-	-	-	21µM	-	-
COc1ccccc1C=NNC(=O)c1ccccc1OCCOc1ccccc1	.	-	.	.	.	.
Cc1ccc(C(=O)c2oc3ccccc3c2N)cc1	13µM	?	?	17µM	?	-
Cc1cc(C)cc(Nc2ncnc3c2nc2n3CCCC2)c1	.	.	.	-	.	.
Cc1cc(NC(=O)c2ccccc2F)n(C(C)(C)C)n1	.	-	-	-	-	.
COc1ccc(N2CCN(S(=O)(=O)CCNC(=O)c3cc(=O)c4ccccc4o3)CC2)cc1	.	-	-	-	-	.
CN(CCC1CCCCO1)C(=O)CCc1nnc(CCCCc2ccccc2)o1 (stereo not given)	-	-	-	?	-	-
CC(=O)c1cccc(NC(=O)NCc2ccc3c(c2)OCO3)c1	.	-	-	?	-	.
